# Reference: PubChem BioAssay (Tox21)
# A number with no mark means an inactive call. Results filed as inconclusive are left out. Where a call stands in place of a potency, no number is given. Calls of active or inactive are those of the source. Unless noted, calls come from the whole dose curve; as a rule, active = well fitted curve in the direction sought with a large enough effect in the repeat runs; inconclusive = weak or mixed curves; inactive = no such curve, though single readings can be large; an effect the other way counts as inactive or inconclusive.
# Experiments:
# [1] = target: Thyrotropin receptor (Homo sapiens) (UniProt P16473); assay: qHTS assay to identify small molecule agonists of the thyroid stimulating hormone receptor (TSHR) signaling pathway (AID 1224843; calls by dose curve; note: nearly all actives have a fitted effect of over 45% in size)
# Chain of Thyrotropin receptor (Homo sapiens) (P16473 whole entry, looked up): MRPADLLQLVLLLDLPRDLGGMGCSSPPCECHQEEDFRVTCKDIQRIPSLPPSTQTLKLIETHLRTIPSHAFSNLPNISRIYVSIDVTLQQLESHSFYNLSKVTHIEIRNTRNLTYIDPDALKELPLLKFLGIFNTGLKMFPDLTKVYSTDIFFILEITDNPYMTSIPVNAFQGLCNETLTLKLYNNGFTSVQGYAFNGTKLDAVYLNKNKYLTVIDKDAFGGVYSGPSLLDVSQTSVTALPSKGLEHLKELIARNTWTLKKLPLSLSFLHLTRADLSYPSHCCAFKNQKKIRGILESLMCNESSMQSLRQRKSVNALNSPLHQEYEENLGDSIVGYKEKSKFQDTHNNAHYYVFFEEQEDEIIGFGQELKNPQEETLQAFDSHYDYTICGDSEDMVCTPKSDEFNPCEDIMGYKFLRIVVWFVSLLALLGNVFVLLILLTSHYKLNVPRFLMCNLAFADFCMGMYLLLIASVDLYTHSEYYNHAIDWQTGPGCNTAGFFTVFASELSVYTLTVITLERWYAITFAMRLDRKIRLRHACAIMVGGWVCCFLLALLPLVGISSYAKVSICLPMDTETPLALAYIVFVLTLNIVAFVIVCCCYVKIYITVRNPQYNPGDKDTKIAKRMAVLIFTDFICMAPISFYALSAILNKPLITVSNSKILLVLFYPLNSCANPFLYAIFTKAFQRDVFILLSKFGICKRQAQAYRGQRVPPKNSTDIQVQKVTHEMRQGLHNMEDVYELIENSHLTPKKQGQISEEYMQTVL
# How it was run: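 Steps: seed 800 TSHR-HEK293 cells per well; add test compound and hold 30 min at ambient temperature; dispense cAMP-d2 then anti-cAMP cryptate; incubate 1 h at ambient; measure fluorescence intensity.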
# [2] = qHTS assay to identify small molecule agonists of the hypoxia (HIF-1) signaling pathway - cell viability counter screen (AID 1224844; calls by dose curve; note: nearly all actives have a fitted effect of over 50% in size)
# How it was run: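 ME-180 HRE-bla cells, 2,000/well, 0.5% dialyzed FBS; 5 hr settle, 17 hr compound at 37C/5% CO2; CCF4-AM reporter read first, then CellTiter-Glo luminescence after 30 min RT.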
# [3] = qHTS assay to identify small molecule agonists of H2AX (AID 1224845; active = well fitted activation curve with a large enough effect in the signal ratio in the repeat runs, not every such curve was filed as active; the % refers to the signal ratio)
# How it was run: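 Wild-type CHO-K1 cells, plated overnight, exposed 3hr at 37C to 15 concentrations (0.76% DMSO final). Lysed, then HTRF anti-pH2AX (S139) cryptate and anti-H2AX-d2 antibodies, 24 hr room temperature; 665/620 nm emission read.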
# [4] = qHTS assay to identify small molecule agonists of the hypoxia (HIF-1) signaling pathway (AID 1224846; active = well fitted activation curve with a large enough effect in the signal ratio in the repeat runs, not every such curve was filed as active; the % refers to the signal ratio)
# How it was run: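 Cell line: CellSensor HRE-bla ME-180; 2,000 cells/well; 0.5% dialyzed FBS; 5 h preincubation; DMSO compound pin transfer; 17 h, 37C, 5% CO2; CCF4-AM added; bla FRET signal scored for activation.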
# [5] = qHTS assay to identify small molecule agonists of H2AX - cell viability counter screen (AID 1224847; calls by dose curve; note: top concentration of the series differs between compounds; nearly all actives have a fitted effect of over 30% in size)
# How it was run: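 Cytotoxicity counter screen in wild-type CHO-K1 cells: a 3 hr compound treatment at 37C across 15 concentrations, followed by CellTiter-Glo luminescence to gauge viable cells.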
# [6] = qHTS RealTime-Glo MT Cell Viability Assay in HepG2 cells - 24 hour (AID 1224867); note: nearly all actives have a fitted effect of over 50% in size
# How it was run: (§1)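 Tox21 10K library screened in qHTS format on HepG2 cells carrying RealTime-Glo reagents. Compounds were added after a 5 h preincubation, and the luminescent signal from continuous culture was measured repeatedly during 40 h treatment.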
# [7] = qHTS RealTime-Glo MT Cell Viability Assay in HEK293 cells - 32 hour (AID 1224868); note: nearly all actives have a fitted effect of over 50% in size; note: potency is the fitted concentration of half-maximal effect
# How it was run: (§2)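 Luminescence generated by NanoLuc from substrate produced by living HEK293 cells served as the viability signal. Each value reflects the reading at its stated time point during continuous 40 h compound exposure at 37 C.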
# [8] = A CellTox Green Cytotoxicity Assay to monitor cytotoxicity in HEK293 cells - 0 hour (AID 1224869); note: nearly all actives have a fitted effect of over 50% in size
# How it was run: (§3)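 Nonlytic real-time cytotoxicity: HEK293 + CellTox Green reagent plated, 5 h preincubation, pintool compound addition (23 nL in DMSO), 37 C for 40 h, fluorescence measured at successive time points.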
# [9] = qHTS RealTime-Glo MT Cell Viability Assay in HepG2 cells - 40 hour (AID 1224870); note: nearly all actives have a fitted effect of over 50% in size
# How it was run: (§4)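 HepG2 cells (600/well) mixed with RealTime-Glo MT reagent, settled 5 h at 37 C/5% CO2 before compound addition. Nonlytic NanoLuc luminescence from viable-cell prosubstrate reduction read repeatedly during 40 h treatment at 37 C.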
# [10] = qHTS RealTime-Glo MT Cell Viability Assay in HepG2 cells - 8 hour (AID 1224873); note: nearly all actives have a fitted effect of over 55% in size
# How it was run: as §4
# [11] = qHTS RealTime-Glo MT Cell Viability Assay in HEK293 cells - 40 hour (AID 1224874); details: RealTime-Glo luminescence; max response: stronger effect = lower value; note: nearly all actives have a fitted effect of over 50% in size; note: potency is the fitted concentration of half-maximal effect
# How it was run: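 Cells were seeded together with NanoLuc luciferase and a prosubstrate that viable cells reduce to a luciferase substrate. After a 5 h incubation at 37 C/5% CO2, compounds were added and luminescence was measured repeatedly during 40 h of treatment.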
# [12] = A CellTox Green Cytotoxicity Assay to monitor cytotoxicity in HEK293 cells - 24 hour (AID 1224875); note: nearly all actives have a fitted effect of over 45% in size
# How it was run: as §3
# [13] = A CellTox Green Cytotoxicity Assay to monitor cytotoxicity in HepG2 cells - 16 hour (AID 1224876); note: nearly all actives have a fitted effect of over 45% in size
# How it was run: (§5)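 Read-out is fluorescence of a cyanine dye excluded from live cells that stains DNA of dead HepG2 cells, with signal proportional to cytotoxicity. Plates were read at 0, 8, 16, 24, 32 and 40 h after compound addition.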
# [14] = qHTS RealTime-Glo MT Cell Viability Assay in HepG2 cells - 32 hour (AID 1224877); note: nearly all actives have a fitted effect of over 55% in size
# How it was run: as §1
# [15] = A CellTox Green Cytotoxicity Assay to monitor cytotoxicity in HepG2 cells - 24 hour (AID 1224878); note: nearly all actives have a fitted effect of over 45% in size
# How it was run: as §5
# [16] = A CellTox Green Cytotoxicity Assay to monitor cytotoxicity in HepG2 cells - 40 hour (AID 1224879); note: nearly all actives have a fitted effect of over 40% in size; note: potency is the fitted concentration of half-maximal effect
# How it was run: as §5
# [17] = A CellTox Green Cytotoxicity Assay to monitor cytotoxicity in HEK293 cells - 40 hour (AID 1224871); note: nearly all actives have a fitted effect of over 45% in size
# How it was run: as §3
# [18] = qHTS RealTime-Glo MT Cell Viability Assay in HEK293 cells - 16 hour (AID 1224872); note: nearly all actives have a fitted effect of over 50% in size; note: potency is the fitted concentration of half-maximal effect
# How it was run: as §2
# [19] = qHTS assay to identify small molecule antagonists of the estrogen related receptor (ERR) signaling pathway from Tox21 library (AID 1224848); note: nearly all actives have a fitted effect of over 50% in size
# How it was run: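 Luminescent reporter read-out (ONE-Glo) from NTP's ERR cell line after 18 h treatment at 37 C with DMSO-dissolved Tox21 compounds; cells pre-plated 6 h beforehand at 2,000 per well.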
# [20] = qHTS assay to identify small molecule agonists of the estrogen related receptor (ERR) signaling pathway from Tox21 library (AID 1224849; calls by dose curve; note: nearly all actives have a fitted effect of over 15% in size); details: ERR reporter cell line, ONE-Glo luciferase, 18 h; at 92.4 µM (top of the series) unless noted
# How it was run: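 ERR cells, 6 h pre-incubation 37 C/5% CO2; cpd in DMSO pinned; 18 h 37 C; ONE-Glo added, 30 min RT; luminescence read. Agonist mode, qHTS.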
compound,measurement,setting,value
Cc1ccco1,Potency,[1],inactive
same,Potency,[2],inactive
same,Potency,[3],inactive
same,outcome,[4],inactive
same,Potency,[5],inactive
same,Potency,[6],inactive
same,Potency,[7],inactive
same,Potency,[8],inactive
same,Potency,[9],inactive
same,Potency,[10],inactive
same,max response,[11],15.4%
same,Potency,[12],inactive
same,Potency,[13],inactive
same,Potency,[14],inactive
same,Potency,[15],inactive
same,Potency,[16],inactive
CCCCOc1ccc(OCCCN2CCOCC2)cc1,Potency,[1],inactive
same,Potency,[2],inactive
same,Potency,[3],inactive
same,Potency,[5],inactive
same,Potency,[6],inactive
same,Potency,[8],inactive
same,Potency,[9],inactive
same,Potency,[17],inactive
same,Potency,[18],inactive
same,Potency,[10],inactive
same,max response,[11],-27.6%
same,Potency,[12],inactive
same,Potency,[13],inactive
same,Potency,[14],inactive
same,Potency,[15],inactive
same,Potency,[16],inactive
O=C(O)CCc1nc(-c2ccccc2)c(-c2ccccc2)o1,Potency,[1],inactive
same,Potency,[2],inactive
same,Potency,[3],inactive
same,Potency,[5],inactive
same,Potency,[19],inactive
same,"activity change, positive = activation",[20],-3.38% [at 42.5 µM]
same,Potency,[6],inactive
same,Potency,[7],inactive
same,Potency,[8],inactive
same,Potency,[17],inactive
same,Potency,[18],inactive
same,Potency,[10],inactive
same,max response,[11],0.935%
same,Potency,[12],inactive
same,Potency,[13],inactive
same,Potency,[14],inactive
same,Potency,[15],inactive
same,Potency,[16],inactive
COc1ccccc1N1CCN(CCCCNC(=O)c2ccc(-c3ccc(C(C)=O)cc3)cc2)CC1,Potency,[1],inactive
same,Potency,[2],inactive
same,Potency,[3],inactive
same,outcome,[4],inactive
same,Potency,[5],inactive
same,Potency,[6],inactive
same,Potency,[7],1.51 µM (active)
same,Potency,[8],inactive
same,Potency,[9],inactive
same,Potency,[18],1.9 µM (active)
same,Potency,[10],inactive
same,Potency,[11],1.9 µM (active)
same,Potency,[12],inactive
same,Potency,[13],inactive
same,Potency,[14],inactive
same,Potency,[16],26.8 µM (active)
